Source: PubChem (National Center for Advancing Translational Sciences (NCATS))
In the library only some 21% were active in any assay of this set; here they are far more common.
Pf growth 96h – P. falciparum growth inhibition at 96 hour, primary screen for plastid delayed-death inhibitors. P. falciparum luciferase reporter growth, 96 h. AID 504834. hit rate 6.9% among 320,000. Potency, µM (doses to about 28.7 µM), without a hit: top-dose activity change, negative = inhibition, usual class: inhibitors; note: potency is the fitted concentration of half-maximal effect; % is set by controls: 0 for no effect and ±100 for the full control effect
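Plates of compound plus infected erythrocytes (2% hematocrit, 0.05% parasitemia final) incubate 96 hours, 37 C, 5% CO2. Detection reagent added; reduced luminescence from the parasites' luciferase reporter flags inhibition.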
Cycloheximide cs – affects cycloheximide protein synthesis inhibition readout, counter-screen. cell reporter, cycloheximide protein synthesis inhibition counterscreen. max response, %. hit rate 12% among 300,000. AID 2314; in the data active = max response mostly above about 13%, no sharp cut-off; inactive = mostly below about 14%; note: read at 38.3 µM for the half of the compounds with a filed dose; 0% is about no effect
Giardia FBPA inh – blocks Giardia fructose-bisphosphate aldolase activity | Potency, µM (doses to about 59.6 µM), for the others: top-dose activity, negative = inhibition, usual class: inhibitors | purified Giardia FBPA | AID 2451 | hit rate 0.71% among 290,000; note: potency is the fitted concentration of half-maximal effect; % is set by controls: 0 for no effect and ±100 for the full control effect; nearly all actives have a fitted effect of over 55% in size
Target sequence (A8B2U2 whole entry, looked up): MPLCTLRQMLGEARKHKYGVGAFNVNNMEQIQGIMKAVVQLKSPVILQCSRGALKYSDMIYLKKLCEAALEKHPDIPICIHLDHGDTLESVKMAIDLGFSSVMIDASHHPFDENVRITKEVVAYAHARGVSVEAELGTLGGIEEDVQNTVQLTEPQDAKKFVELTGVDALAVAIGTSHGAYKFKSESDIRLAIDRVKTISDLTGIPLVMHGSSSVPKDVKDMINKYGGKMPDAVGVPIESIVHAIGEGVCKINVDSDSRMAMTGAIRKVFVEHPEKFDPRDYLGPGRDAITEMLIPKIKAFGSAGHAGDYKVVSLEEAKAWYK
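40 nM FBPA preincubated 10 min at RT with compound (up to 57.5 uM final), then substrate plus GAPDH/TPI/NAD/arsenate coupling and diaphorase/resazurin added. Fluorescence read after 20 min at RT, 525/598 nm.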
Shiga inhibitor – inhibitors of Shiga toxin in Vero cells. Vero cells, Shiga toxin protein synthesis inhibition reporter. inhibition, % at 38.7 µM. hit rate 9.2% among 290,000; in the data active = inhibition mostly above about 28%, no sharp cut-off; inactive = mostly below about 43%; note: 0% is about no effect
Pf growth 48h – P. falciparum growth inhibition at 48 hours (one generation) | P. falciparum luciferase growth in erythrocytes, 48 h | Potency, µM (doses to about 28.7 µM), without a hit: top-dose activity change, negative = inhibition, actives largely listed as inhibitors | hit rate 5.9% among 310,000; note: potency is the fitted concentration of half-maximal effect; % is set by controls: 0 for no effect and ±100 for the full control effect
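First compound was added to culture medium, then infected red cells at 0.1% parasitemia and 2% hematocrit (final). After incubation at 37 C under 5% CO2, luciferase detection reagent was dispensed and light output recorded.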
NS1 inh – inhibitors of influenza NS1 protein function; AID 2326; hit rate 0.4% among 270,000; Potency, µM (top dose mostly 46.1 µM), without a hit: at the top dose activity, positive = more growth; calls by dose curve; note: potency is the fitted concentration of half-maximal effect; actives are rising curves; nearly all actives have a fitted effect of over 50% in size
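OD600 was taken as the measure of yeast growth restored by compound in an NS1-expressing S. cerevisiae strain. Cells had been washed out of glucose medium and diluted 1:100 into galactose -URA medium, pH 6.0.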
Active calls of the source: *; [ ] = remark or other dose. Unless noted, calls come from the whole dose curve; as a rule, active = well fitted curve in the direction sought with a large enough effect; inconclusive = small, poorly fitted or top-dose-only effect, or another doubt; inactive = no such curve, though single readings can be large; an effect the other way counts as inactive or inconclusive.

Results for Cc1nc(Nc2ccc(F)cc2)[nH]c(=O)c1CCC(C)C ?
Cycloheximide cs: 6; Giardia FBPA inh: -4%; Shiga inhibitor: 0; Pf growth 48h: 5.9µM*; NS1 inh: -106%

How did CC(C)(C)c1nnc(NC(=O)c2cccs2)s1 do in these assays?
Pf growth 96h: -8%; Cycloheximide cs: 71*; Giardia FBPA inh: -10%; Shiga inhibitor: 75*; Pf growth 48h: 104%; NS1 inh: -10%

What do the screens show for `Clc1ccc2c(N3CCC(CCC4CCN(c5ncnc6cc(Cl)ccc56)CC4)CC3)ncnc2c1`?
NS1 inh: 0%

What do the screens show for `C/C(=N/Nc1ccc2ccccc2n1)c1ccccc1O`?
NS1 inh: -9%

How did CC(C(=O)O)c1ccc2c(c1)Cc1cccnc1O2 (configuration not stated) do in these assays?
Pf growth 96h: 1.5µM*; Pf growth 48h: -7%

Results for COc1ccc(Cl)cc1S(=O)(=O)N(C)CC(=O)N1CCOCC1 ?
Pf growth 96h: 14%; Cycloheximide cs: -5; Giardia FBPA inh: 4%; Shiga inhibitor: -2; Pf growth 48h: -18%; NS1 inh: 9%

Results for CN(C(=O)Cc1noc2ccccc12)c1ccccc1 ?
Pf growth 96h: inconclusive; Cycloheximide cs: 18; Giardia FBPA inh: 0%; Shiga inhibitor: 21; Pf growth 48h: 19%; NS1 inh: 11%

How did Cc1ccc(OCCSc2ncccn2)c(C)c1 do in these assays?
Pf growth 96h: 31%; Cycloheximide cs: 49*; Giardia FBPA inh: -2%; Shiga inhibitor: 96*; Pf growth 48h: 121%; NS1 inh: 6%

How did CC(C)(C)c1nnc(NC(=O)c2cccnc2)s1 do in these assays?
Pf growth 96h: 74%; Cycloheximide cs: 21*; Giardia FBPA inh: -15%; Shiga inhibitor: 28; Pf growth 48h: 33%; NS1 inh: -3%

Results for CC(C)(C)c1ccc(NC(=O)C2=CN3CCS(=O)(=O)N=C3C=C2)cc1 ?
Pf growth 96h: inconclusive; Pf growth 48h: -4%

Results for COc1ccc(Cn2cc(C(=O)c3ccccc3)c(=O)c3cc(OC)ccc32)cc1 ?
Pf growth 96h: inconclusive; Cycloheximide cs: -5; Giardia FBPA inh: -8%; Shiga inhibitor: -8; Pf growth 48h: inconclusive; NS1 inh: 16%

Results for O=C(CSc1cn(CCNC(=O)c2cccs2)c2ccccc12)NCc1ccccc1 ?
Pf growth 96h: -11%; Cycloheximide cs: 11*; Giardia FBPA inh: -2%; Shiga inhibitor: 15; Pf growth 48h: inconclusive; NS1 inh: 1%

How did CCC(=O)NC(c1ccc(C)cc1)c1ccc2cccnc2c1O (configuration not stated) do in these assays?
Pf growth 96h: 14%; Cycloheximide cs: 13; Giardia FBPA inh: -6%; Shiga inhibitor: 2; Pf growth 48h: 4.7µM*; NS1 inh: -25%

How did O=C(Nc1ccccc1)Nc1cccn(Cc2c(F)cccc2Cl)c1=O do in these assays?
Pf growth 96h: -15%; Cycloheximide cs: 60*; Giardia FBPA inh: inconclusive; Shiga inhibitor: 95*; Pf growth 48h: 61%; NS1 inh: -2%

What do the screens show for `NNc1nc2c(F)cccc2s1`?
Pf growth 96h: 84%; Cycloheximide cs: 84*; Giardia FBPA inh: -13%; Shiga inhibitor: 77*; Pf growth 48h: 75%; NS1 inh: -1%

Results for Nc1cc(N)nc(SCC(=O)N2CCc3ccccc32)n1 ?
Pf growth 96h: inconclusive; Cycloheximide cs: 30*; Giardia FBPA inh: 0%; Shiga inhibitor: 58*; NS1 inh: 21%

Results for CCSc1ccc([C@@H]2[C@H]3C(=O)N(C)C(=O)[C@H]3[C@]3(C(=O)OC)CCCCN23)cc1OC ?
Pf growth 96h: inconclusive; Pf growth 48h: 10µM*

How did Cc1ccc(C2c3[nH]c4ccccc4c3C[C@H]3C(=O)N(c4ccccc4C(=O)NCCCN4CCOCC4)C(=O)N23)cc1 (some centres not stated) do in these assays?
Pf growth 96h: inconclusive; Cycloheximide cs: -3; Giardia FBPA inh: 14%; Shiga inhibitor: 2; Pf growth 48h: inconclusive; NS1 inh: 1%

What do the screens show for `O=C(NCc1ccco1)c1nc2c(nnn2Cc2ccccc2Cl)c(=O)[nH]1`?
Pf growth 96h: 0%; Cycloheximide cs: -5; Giardia FBPA inh: -4%; Shiga inhibitor: -10; Pf growth 48h: 9.3µM*; NS1 inh: 11%

How did COC(=O)CN(c1ccc(C)c(Cl)c1)S(C)(=O)=O do in these assays?
Pf growth 96h: 5%; Cycloheximide cs: 10; Giardia FBPA inh: -5%; Shiga inhibitor: -9; Pf growth 48h: inconclusive; NS1 inh: 6%

How did O=C(O)CCC(=O)c1ccc2sc3ccccc3c2c1 do in these assays?
NS1 inh: -30%

How did O=c1c2cc(NC(=S)NCc3cccnc3)ccc2nc2n1CCCCC2 do in these assays?
Pf growth 96h: 4%; Cycloheximide cs: 22*; Giardia FBPA inh: -12%; Shiga inhibitor: 69; Pf growth 48h: 42%; NS1 inh: 14%

What do the screens show for `COC(=O)c1c(C)noc1-c1ccc(Cl)cc1`?
Pf growth 96h: 17%; Cycloheximide cs: -3; Giardia FBPA inh: 3%; Shiga inhibitor: -3; Pf growth 48h: 3%; NS1 inh: -1%

Results for COc1cccc(C(=O)Nc2ccc3nc(N4CCN(c5ncccn5)CC4)cc(C)c3c2)c1OC ?
Pf growth 96h: inconclusive; Cycloheximide cs: 14*; Giardia FBPA inh: -5%; Shiga inhibitor: -2; Pf growth 48h: inconclusive; NS1 inh: -23%

How did COc1cccc2c1c(NC(=O)c1cc(C)on1)nn2C do in these assays?
Pf growth 96h: 31%; Cycloheximide cs: -3; Giardia FBPA inh: -10%; Shiga inhibitor: -11; Pf growth 48h: 60%; NS1 inh: -5%

What do the screens show for `COc1ccc(CNC(=O)CC(C)S(=O)(=O)c2ccc3c(c2)NC(=O)CO3)cc1` (configuration not stated)?
Pf growth 96h: inconclusive; Cycloheximide cs: -2; Giardia FBPA inh: 2%; Shiga inhibitor: -15; Pf growth 48h: -11%; NS1 inh: -6%

Results for COc1ccc(NC(=O)O/N=C/c2ccccc2Cl)cc1 ?
Pf growth 96h: 39%; Cycloheximide cs: 30*; Giardia FBPA inh: -9%; Shiga inhibitor: 72*; Pf growth 48h: 27%; NS1 inh: -3%

How did CC(C)n1cnc2c(Nc3ccc(F)c(Cl)c3)nc(NCCO)nc21 do in these assays?
Pf growth 96h: inconclusive; Cycloheximide cs: -2; Giardia FBPA inh: -3%; Shiga inhibitor: 15; Pf growth 48h: -14%; NS1 inh: 5%

How did O=c1oc2ccccc2n1Cc1ccccc1 do in these assays?
Pf growth 96h: 41%; Cycloheximide cs: -5; Giardia FBPA inh: 2%; Shiga inhibitor: -8; Pf growth 48h: 45%; NS1 inh: 2%
